esBAF inh = blocks esBAF chromatin remodeling in mouse ES cells; 350,000 compounds, 2% hits; reporter increase, % at 12.5 µM; Bmi1-luciferase knock-in reporter, 24 h; 100% = twice the neutral-well signal; AID 602393; in the data active means activation above about 40%;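 further: a rise in the Bmi1 reporter signal indicates esBAF inhibition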
APOBEC3A inh = human APOBEC3A DNA deaminase inhibition | P31941 | recombinant A3A, FAM/TAMRA ssDNA deamination fluorescence | inhibition, % at 20 µM | 330,000 compounds, 0.41% hits | AID 493011;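 active means at least 40% inhibition at 20 µM here, with at most 30% in a related deaminase screen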
APOBEC3G inh = inhibitors of human APOBEC3G DNA deaminase | Q9HC16 | recombinant A3G, ssDNA deamination FAM/TAMRA fluorescence | inhibition, % at 20 µM | 330,000 compounds, 0.28% hits | AID 493012;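 active means inhibition of at least 40% at 20 µM, with no more than 30% in the related APOBEC3A deaminase screen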
Target sequence (Q9HC16 whole entry, looked up): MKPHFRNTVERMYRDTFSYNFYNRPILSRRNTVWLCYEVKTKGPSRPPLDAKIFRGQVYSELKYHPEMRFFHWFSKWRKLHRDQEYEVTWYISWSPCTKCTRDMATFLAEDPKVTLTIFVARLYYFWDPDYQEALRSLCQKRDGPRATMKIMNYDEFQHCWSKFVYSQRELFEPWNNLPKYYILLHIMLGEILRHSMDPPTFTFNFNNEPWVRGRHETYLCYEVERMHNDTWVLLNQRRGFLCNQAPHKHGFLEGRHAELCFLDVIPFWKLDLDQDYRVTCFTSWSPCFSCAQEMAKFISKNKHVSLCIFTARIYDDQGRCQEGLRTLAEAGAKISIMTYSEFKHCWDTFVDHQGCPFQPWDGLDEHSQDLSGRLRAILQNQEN
Wnt bcat act = activators of Wnt/beta-catenin signaling; Wnt/beta-catenin reporter cell assay, activator, plate reader; activation, % at 9.35 µM; 300,000 compounds, 1.2% hits; AID 743398; in the data active means activation above about 30%, passing the limit was not always enough
PHOSPHO1 inh = inhibitors of human PHOSPHO1 phosphatase; recombinant PHOSPHO1, absorbance phosphatase assay; inhibition, % at 13.3 µM; 290,000 compounds, 1.1% hits; in the data active means inhibition above about 60%
MITF act = MITF TRPM1 promoter activation in melanoma cells | SK-MEL-5 TRPM1-promoter luciferase, 24 h; % of positive control, neutral wells = 0 | activation, % at 12.5 µM | 300,000 compounds, 0.75% hits | AID 588334;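 active means mean activation of at least 80% with every replicate also reaching 80%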
A3A conf = confirmation of human APOBEC3A DNA deaminase inhibitors | shares compounds with APOBEC3A inh | recombinant A3A, ssDNA deaminase UDG fluorescence assay | inhibition, % at 20 µM | 1,400 compounds, 63% hits | AID 493151;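 active means inhibition reaching a set limit, 80% of the first screen's cutoff, at 20 µM in any replicate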
UDG A3A counter = UDG inhibition in APOBEC3A counter-screen | 1,000 tested, under 10 active | AID 504714 | inhibition, % at 20 µM | shares compounds with APOBEC3A inh | UDG counterscreen, FAM/TAMRA uracil oligo fluorescence; call rule not given here
Each line names hits and unclear results; the compound was inactive in the other large screens (follow-up assays come after a bar, where shown). An excerpt weighted towards active compounds, which were near 3.6% of everything screened.

COc1ccc(C)cc1Nc1nc(N)c2ccccc2n1	none (no result: MITF act)
O=[N+]([O-])c1ccc2nc(N3CCCC3)sc2c1	esBAF inh 79, APOBEC3A inh 45, MITF act inconclusive | A3A conf 55 | UDG A3A counter inactive
C[C@@H]1CN([C@H](C)CO)C(=O)c2cc(NS(=O)(=O)c3ccc(Cl)cc3)ccc2O[C@@H]1CN(C)Cc1ccc(C(F)(F)F)cc1	none (no result: APOBEC3A inh, APOBEC3G inh, Wnt bcat act, PHOSPHO1 inh, MITF act)
COC(=O)c1ccccc1NC(=O)c1cc(C2CC2)on1	none
CCCN(CCC)C1=CC(=[N+]2CCCC2)CC(C)(C)C1	APOBEC3A inh 60 (no result: esBAF inh) | A3A conf inactive
O=C(Cc1ccncc1)NCC[C@H]1CC[C@H](NC(=O)Nc2cccc(F)c2)[C@@H](CO)O1	none (no result: APOBEC3A inh, APOBEC3G inh, Wnt bcat act, PHOSPHO1 inh, MITF act)
Cc1cccc(NC(=O)/C(C#N)=C\c2cn(CC(=O)O)c3ccccc23)c1	APOBEC3A inh 53 | A3A conf inactive
CCN1CCN(c2ccc(NC(=O)c3ccc(Cl)c(N4CCCC4=O)c3)cc2)CC1	APOBEC3A inh 66 | A3A conf inactive
CC(=O)Nc1ccc(S(=O)(=O)/N=C2/NC(=O)/C(=C\c3ccco3)S2)cc1	APOBEC3A inh 60 (no result: esBAF inh) | A3A conf 32 | UDG A3A counter inactive
O=C(O)CSc1nnc(CSc2nc3ccccc3s2)n1-c1ccccc1	none
COC(=O)Cn1cc(/C=C/c2cc[n+](C)cc2)c2ccccc21	APOBEC3A inh 66 (no result: MITF act) | A3A conf 67 | UDG A3A counter inactive
O=C(O)c1cccc(-c2ccc(/C=C3/SC(=Nc4ccccc4)N(Cc4cccnc4)C3=O)o2)c1	APOBEC3A inh 52 | A3A conf 33 | UDG A3A counter inactive
O=C(CC12CCC(CC1)C2)NCc1ccc2c(c1)OCO2	APOBEC3A inh 44 (no result: MITF act) | A3A conf inactive | UDG A3A counter inactive
CN(C)C(=O)C[C@@H]1C[C@H]2c3cc(NS(C)(=O)=O)ccc3O[C@H]2[C@@H](CO)O1	none (no result: APOBEC3A inh, APOBEC3G inh, Wnt bcat act, PHOSPHO1 inh, MITF act)
CC1(C)CC(N2CCOCC2)=CC(=[N+]2CCOCC2)C1	APOBEC3A inh 66 (no result: esBAF inh) | A3A conf 69 | UDG A3A counter inactive
CC(=O)OCCCn1c(C)[n+](C)c2cc(Cl)c(Cl)cc21	APOBEC3A inh 87 | A3A conf 73 | UDG A3A counter inactive
COc1ccc(COc2cccc(C=O)c2)cc1	none (no result: PHOSPHO1 inh)
COc1ccc2sc(-c3ccc(S(C)(=O)=O)cc3)c(-c3ccc(SC)cc3)c2c1	none (no result: PHOSPHO1 inh)
Cn1c2ccccc2c(=O)c2cc(NCCCN3CCOCC3)ccc21	none (no result: PHOSPHO1 inh)
C[C@@H]1CN([C@@H](C)CO)C(=O)c2cccc(N(C)C)c2O[C@@H]1CN(C)S(=O)(=O)c1ccc(Cl)cc1	none (no result: APOBEC3A inh, APOBEC3G inh, Wnt bcat act, PHOSPHO1 inh, MITF act)
COc1ccc(-c2ccc(SCC(=O)NC3CCCCC3)nn2)cc1	none
Cn1c(=O)c2ncn(CC(=O)NC3CCCCCC3)c2n(C)c1=O	APOBEC3A inh 43, PHOSPHO1 inh 84 (no result: esBAF inh, Wnt bcat act) | A3A conf inactive
O=C1N/C(=N\S(=O)(=O)Cc2ccccc2)S/C1=C/c1cccc([N+](=O)[O-])c1	none
C[C@@H](NC(=O)C[C@H]1C=C[C@@H](NC(=O)c2cccnc2)[C@H](CO)O1)c1ccccc1	none (no result: APOBEC3A inh, APOBEC3G inh, Wnt bcat act, PHOSPHO1 inh, MITF act)
Cc1cccc(S(=O)(=O)N2CC[C@@H]3[C@H](CO)Nc4ccc(C5=CCCCC5)cc4[C@@H]32)c1	none (no result: APOBEC3A inh, APOBEC3G inh, Wnt bcat act, PHOSPHO1 inh, MITF act)
CN1CCCN(S(=O)(=O)c2ccccc2)CC1	APOBEC3A inh 67 | A3A conf 61 | UDG A3A counter inactive
CN(C(=O)c1cc(COc2c(F)cccc2F)on1)C1CCOC1 (stereo not given)	none
Cn1c(-c2ccccc2)n[nH]c1=S	none
CCn1c(C)[n+](CCOC(C)=O)c2cc(Cl)c(Cl)cc21	APOBEC3A inh 63 (no result: esBAF inh) | A3A conf 78 | UDG A3A counter inactive

Bioassay records deposited in PubChem by several laboratories.
